In the supplement of paper PMC10849652:
The full data set covers some 7,900 targets. This sample favours those with a hit. About 0.6% of all pairs of compound and target were hits.

Legend:
Assay in all cases: log2 fold change, soluble protein after heating vs DMSO (PISA); higher = thermal stabilisation; K562 cells, 10 uM, 30 min; active = over 0.2 and 3.5 SD of the protein, either way, in both replicates (recomputed)
[1] = compound: CC[C@@H]1C(=O)N(C)c2cnc(Nc3ccc(C(=O)NC4CCN(C)CC4)cc3OC)nc2N1C1CCCC1
Method in brief: (§1)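 Soluble protein was quantified by TMTpro 16plex LC-MS/MS after channel sums were equalised. It was obtained as the supernatant after 21,000xg for 90 min from pooled aliquots of K562 cells (2×10^6 cells/mL, 10 μM compound, 30 min) heated for 3 min across 48°C-58°C and extracted in PBS with 0.5% NP-40 at 4°C. Thermal stability values are relative to control samples and come from duplicates. They are given as log2 fold changes.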

volasertib = compound: CC[C@@H]1C(=O)N(C)c2cnc(Nc3ccc(C(=O)N[C@H]4CC[C@H](N5CCN(CC6CC6)CC5)CC4)cc3OC)nc2N1C(C)C [volasertib]
Method in brief: as §1

[2] = compound: CC[C@H](C)N1C=C(C2=C(C=C(C=C21)C3=CN=C(C=C3)N4CCNCC4)C(=O)NCC5=C(C=C(NC5=O)C)C)C
Method in brief: as §1

epoxomicin = compound: CC[C@H](C)[C@@H](C(=O)N[C@@H]([C@@H](C)O)C(=O)N[C@@H](CC(C)C)C(=O)[C@]1(CO1)C)NC(=O)[C@H]([C@@H](C)CC)N(C)C(=O)C [epoxomicin]
Method in brief: as §1

[3] = compound: CCn1c(C(=O)N(C2CC2)C2CC2)cc2c3c(ncn3C)c(Nc3cc(C)n(C)n3)nc21
Method in brief: as §1

[4] = compound: CCn1cc(-c2ccnc3[nH]c(-c4cccc(CN(C)C)c4)cc23)c(-c2ccc(NC(=O)N(C)C)cc2)n1
Method in brief: as §1

[5] = compound: CN(C)CC(=O)Nc1ccc2[nH]c(=O)c3ccccc3c2c1
Method in brief: as §1

rosiglitazone = compound: CN(CCOC1=CC=C(C=C1)C[C@H]2C(=O)NC(=O)S2)C3=CC=CC=N3 (racemic) [rosiglitazone]
Method in brief: as §1

[6] = compound: CN1C2=C(C3=C1C(=O)N(N=C3)CC4=CC(=CC=C4)N)SC(=C2)S(=O)C
Method in brief: as §1

[7] = compound: CN1CCC(CNc2ccc3ncc(-c4cccc(OC(F)(F)F)c4)n3n2)CC1
Method in brief: as §1

saracatinib = compound: CN1CCN(CCOc2cc(OC3CCOCC3)c3c(Nc4c(Cl)ccc5c4OCO5)ncnc3c2)CC1 [saracatinib]
Method in brief: as §1

sotrastaurin = compound: CN1CCN(c2nc(C3=C(c4c[nH]c5ccccc45)C(=O)NC3=O)c3ccccc3n2)CC1 [sotrastaurin]
Method in brief: as §1

Tubastatin A = compound: CN1CCc2c(c3ccccc3n2Cc2ccc(C(=O)NO)cc2)C1 [Tubastatin A]
Method in brief: as §1

[8] = compound: CNC(=O)C1=CC=CC=C1NC2=NC(=NC=C2Cl)NC3=C(C=C(C=C3)N4CCOCC4)OC
Method in brief: as §1

defactinib = compound: CNC(=O)c1ccc(Nc2ncc(C(F)(F)F)c(NCc3nccnc3N(C)S(C)(=O)=O)n2)cc1 [defactinib]
Method in brief: as §1

rucaparib = compound: CNCc1ccc(-c2[nH]c3cc(F)cc4c3c2CCNC4=O)cc1 [rucaparib]
Method in brief: as §1

[9] = compound: CNc1nc(-c2ccc3c(N)n[nH]c3c2)cc(N2C[C@@H](C(=O)NC3CCCCC3)CC[C@H]2C)n1
Method in brief: as §1

encorafenib = compound: COC(=O)N[C@@H](C)CNc1nccc(-c2cn(C(C)C)nc2-c2cc(Cl)cc(NS(C)(=O)=O)c2F)n1 [encorafenib]
Method in brief: as §1

[10] = compound: COC(=O)[C@H](CCSC)NC(=O)C1=C(C=C(C=C1)NC[C@H](CS)N)C2=CC=CC=C2
Method in brief: as §1

alvocidib = compound: CN1CC[C@H](c2c(O)cc(O)c3c(=O)cc(-c4ccccc4Cl)oc23)[C@H](O)C1 [alvocidib]
Method in brief: as §1

Measured: log2 fold change

FYB1 isoform 3 (UniProt O15117)
inactive: [1] -0.018 | volasertib -0.201 | [2] 0.263 | epoxomicin 0.052 | [3] -0.057 | [4] -0.008 | [5] 0.019 | rosiglitazone 0.115 | [6] -0.068 | [7] -0.246 | saracatinib 0.007 | sotrastaurin -0.101 | Tubastatin A -0.018 | [8] 0 | defactinib -0.112 | rucaparib 0.028 | [9] -0.076 | encorafenib 0.074 | [10] -0.01

IFITM3 (UniProt Q01628)
Sequence of UniProt Q01628 (Q01628 whole entry, looked up): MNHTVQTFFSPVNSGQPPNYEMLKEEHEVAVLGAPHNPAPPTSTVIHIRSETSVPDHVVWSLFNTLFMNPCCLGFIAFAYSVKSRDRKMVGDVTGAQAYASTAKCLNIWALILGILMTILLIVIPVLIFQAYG
inactive: [1] -0.004 | volasertib 0.033 | [2] 0.023 | epoxomicin -0.007 | [3] -0.124 | [5] 0.175 | rosiglitazone -0.096 | [6] -0.015 | saracatinib -0.022 | sotrastaurin 0.035 | alvocidib -0.011 | Tubastatin A 0.241 | [8] 0.044 | defactinib -0.165 | rucaparib 0.093 | [9] 0.03 | encorafenib 0.1 | [10] 0.008

GATD1 (UniProt Q8NB37)
Sequence of UniProt Q8NB37 (Q8NB37 whole entry, looked up): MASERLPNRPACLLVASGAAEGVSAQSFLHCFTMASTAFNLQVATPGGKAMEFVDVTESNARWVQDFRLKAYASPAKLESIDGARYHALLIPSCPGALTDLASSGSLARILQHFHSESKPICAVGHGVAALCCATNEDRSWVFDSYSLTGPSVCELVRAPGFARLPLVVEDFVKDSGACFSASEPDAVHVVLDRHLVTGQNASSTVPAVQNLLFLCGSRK
inactive: [1] -0.023 | volasertib -0.009 | [2] -0.032 | epoxomicin 0.078 | [3] 0.013 | [4] -0.034 | [5] -0.02 | rosiglitazone 0.013 | [6] 0.011 | [7] -0.049 | saracatinib 0.077 | sotrastaurin 0.057 | alvocidib -0.084 | Tubastatin A 0.06 | [8] -0.079 | defactinib 0.001 | rucaparib -0.004 | [9] -0.022 | encorafenib 0 | [10] 0.011

FDXR isoform 7 (UniProt P22570)
Sequence of UniProt P22570 (P22570 whole entry, looked up): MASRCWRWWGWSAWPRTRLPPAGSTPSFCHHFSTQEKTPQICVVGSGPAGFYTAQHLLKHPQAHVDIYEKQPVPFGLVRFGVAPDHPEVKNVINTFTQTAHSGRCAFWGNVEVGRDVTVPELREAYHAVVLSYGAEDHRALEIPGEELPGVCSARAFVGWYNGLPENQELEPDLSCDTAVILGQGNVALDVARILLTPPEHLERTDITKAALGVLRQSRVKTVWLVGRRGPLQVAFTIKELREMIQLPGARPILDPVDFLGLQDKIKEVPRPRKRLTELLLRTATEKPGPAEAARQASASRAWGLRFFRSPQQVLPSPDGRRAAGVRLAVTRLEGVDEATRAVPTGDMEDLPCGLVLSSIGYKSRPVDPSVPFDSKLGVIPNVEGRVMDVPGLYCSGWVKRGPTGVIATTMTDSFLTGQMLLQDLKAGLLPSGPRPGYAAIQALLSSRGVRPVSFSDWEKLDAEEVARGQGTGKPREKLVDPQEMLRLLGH
active: [7] -0.387
inactive: [1] 0.052 | volasertib 0.003 | [2] 0.025 | epoxomicin 0.059 | [3] 0.01 | [4] -0.144 | [5] 0.012 | rosiglitazone 0.035 | [6] -0.097 | saracatinib -0.027 | sotrastaurin 0.116 | alvocidib -0.058 | Tubastatin A -0.01 | [8] -0.012 | defactinib -0.115 | rucaparib -0.035 | [9] 0.034 | encorafenib -0.034 | [10] -0.023

IFT80 isoform 3 (UniProt Q9P2H3)
Sequence of UniProt Q9P2H3 (Q9P2H3 whole entry, looked up): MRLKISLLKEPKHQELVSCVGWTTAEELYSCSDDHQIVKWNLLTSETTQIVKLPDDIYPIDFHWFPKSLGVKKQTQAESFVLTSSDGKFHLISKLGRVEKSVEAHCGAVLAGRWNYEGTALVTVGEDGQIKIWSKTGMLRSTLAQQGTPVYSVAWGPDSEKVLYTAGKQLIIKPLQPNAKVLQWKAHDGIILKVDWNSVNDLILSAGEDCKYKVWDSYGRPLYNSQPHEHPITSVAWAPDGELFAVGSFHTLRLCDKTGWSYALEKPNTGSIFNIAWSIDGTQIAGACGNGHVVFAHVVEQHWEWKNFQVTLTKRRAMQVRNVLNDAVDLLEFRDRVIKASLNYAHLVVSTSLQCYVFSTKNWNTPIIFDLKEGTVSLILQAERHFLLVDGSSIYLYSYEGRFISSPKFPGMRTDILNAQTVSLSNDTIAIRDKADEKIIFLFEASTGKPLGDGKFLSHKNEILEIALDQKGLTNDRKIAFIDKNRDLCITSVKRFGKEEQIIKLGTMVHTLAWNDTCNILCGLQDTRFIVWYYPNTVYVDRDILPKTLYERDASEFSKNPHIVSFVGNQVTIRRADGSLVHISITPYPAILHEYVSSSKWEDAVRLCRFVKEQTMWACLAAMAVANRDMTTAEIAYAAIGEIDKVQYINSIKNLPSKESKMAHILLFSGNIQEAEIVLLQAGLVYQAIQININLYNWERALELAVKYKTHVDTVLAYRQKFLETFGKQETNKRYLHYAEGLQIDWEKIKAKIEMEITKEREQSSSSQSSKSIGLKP
inactive: [1] 0.039 | [2] 0.072 | epoxomicin 0.053 | [3] 0.008 | [4] -0.09 | [5] 0.095 | rosiglitazone 0.028 | [6] -0.084 | [7] -0.157 | saracatinib -0.016 | sotrastaurin 0.029 | alvocidib -0.091 | Tubastatin A 0.094 | [8] 0.01 | defactinib -0.023 | rucaparib 0.029 | [9] -0.007 | encorafenib 0.056 | [10] 0.014
active: volasertib -0.232

GABPA (UniProt Q06546)
Sequence of UniProt Q06546 (Q06546 whole entry, looked up): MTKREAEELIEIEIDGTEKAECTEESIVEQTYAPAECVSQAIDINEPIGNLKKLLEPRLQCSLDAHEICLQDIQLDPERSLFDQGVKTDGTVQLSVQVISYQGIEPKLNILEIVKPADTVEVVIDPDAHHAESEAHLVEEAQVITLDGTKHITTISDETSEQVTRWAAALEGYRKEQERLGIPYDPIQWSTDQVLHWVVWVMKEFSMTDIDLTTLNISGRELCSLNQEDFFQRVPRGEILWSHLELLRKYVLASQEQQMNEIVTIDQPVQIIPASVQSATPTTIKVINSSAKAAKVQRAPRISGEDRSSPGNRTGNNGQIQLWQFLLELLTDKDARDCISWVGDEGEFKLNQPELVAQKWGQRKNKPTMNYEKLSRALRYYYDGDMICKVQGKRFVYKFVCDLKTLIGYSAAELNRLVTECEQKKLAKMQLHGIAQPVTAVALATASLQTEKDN
inactive: [1] -0.017 | [2] 0.079 | epoxomicin 0.007 | [3] -0.083 | [4] -0.07 | [5] 0.037 | rosiglitazone 0.076 | [6] -0.026 | [7] -0.174 | saracatinib -0.065 | sotrastaurin -0.086 | alvocidib -0.134 | Tubastatin A 0.087 | [8] -0.063 | defactinib -0.064 | rucaparib -0.015 | [9] 0.018 | encorafenib 0.019 | [10] 0.011
active: volasertib -0.304

HDAC7 isoform 5 (UniProt Q8WUI4)
Sequence of UniProt Q8WUI4 (Q8WUI4 whole entry, looked up): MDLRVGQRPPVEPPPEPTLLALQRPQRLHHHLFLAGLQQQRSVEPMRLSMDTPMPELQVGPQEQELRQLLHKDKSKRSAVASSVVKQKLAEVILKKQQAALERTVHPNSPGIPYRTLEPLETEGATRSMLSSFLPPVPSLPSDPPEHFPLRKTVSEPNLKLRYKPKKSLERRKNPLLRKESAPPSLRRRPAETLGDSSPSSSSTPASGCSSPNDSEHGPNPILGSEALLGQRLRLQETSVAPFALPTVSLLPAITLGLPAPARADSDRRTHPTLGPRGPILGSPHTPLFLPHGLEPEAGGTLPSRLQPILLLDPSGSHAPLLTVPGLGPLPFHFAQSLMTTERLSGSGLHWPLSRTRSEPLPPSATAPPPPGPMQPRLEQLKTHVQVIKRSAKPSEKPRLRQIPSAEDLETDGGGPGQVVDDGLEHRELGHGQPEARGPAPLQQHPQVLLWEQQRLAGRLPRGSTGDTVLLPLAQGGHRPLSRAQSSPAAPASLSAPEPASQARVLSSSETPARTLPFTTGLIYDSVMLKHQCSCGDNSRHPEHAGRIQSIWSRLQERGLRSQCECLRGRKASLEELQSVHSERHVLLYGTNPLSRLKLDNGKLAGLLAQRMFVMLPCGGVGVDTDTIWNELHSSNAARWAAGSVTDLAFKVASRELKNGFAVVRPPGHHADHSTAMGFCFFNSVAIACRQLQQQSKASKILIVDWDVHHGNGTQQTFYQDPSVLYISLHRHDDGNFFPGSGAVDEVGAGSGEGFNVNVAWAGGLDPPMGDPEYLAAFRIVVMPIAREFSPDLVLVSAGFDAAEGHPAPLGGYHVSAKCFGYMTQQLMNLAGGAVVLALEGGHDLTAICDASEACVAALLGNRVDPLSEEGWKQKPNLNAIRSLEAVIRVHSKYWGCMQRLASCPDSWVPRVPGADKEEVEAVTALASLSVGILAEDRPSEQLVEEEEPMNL
inactive: [1] 0.051 | volasertib 0.01 | [2] 0.007 | epoxomicin 0.016 | [3] -0.031 | [4] -0.058 | [5] 0.059 | rosiglitazone 0.011 | [6] -0.053 | [7] -0.123 | saracatinib -0.04 | sotrastaurin -0.048 | alvocidib -0.185 | [8] -0.2 | defactinib -0.011 | rucaparib -0.033 | [9] 0 | encorafenib -0.016 | [10] 0.012

FARS2 (UniProt O95363)
Sequence of UniProt O95363 (O95363 whole entry, looked up): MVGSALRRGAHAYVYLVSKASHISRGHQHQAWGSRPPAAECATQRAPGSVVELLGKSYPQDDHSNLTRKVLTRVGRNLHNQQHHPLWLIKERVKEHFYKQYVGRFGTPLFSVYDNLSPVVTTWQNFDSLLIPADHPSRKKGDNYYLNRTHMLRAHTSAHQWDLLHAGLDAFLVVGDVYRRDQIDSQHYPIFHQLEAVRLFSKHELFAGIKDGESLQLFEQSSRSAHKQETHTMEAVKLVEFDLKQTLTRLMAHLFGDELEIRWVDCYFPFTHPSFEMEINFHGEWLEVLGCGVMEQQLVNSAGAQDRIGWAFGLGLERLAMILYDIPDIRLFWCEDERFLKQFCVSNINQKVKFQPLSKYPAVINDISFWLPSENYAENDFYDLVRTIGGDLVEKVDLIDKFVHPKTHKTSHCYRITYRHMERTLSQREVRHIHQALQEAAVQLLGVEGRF
active: [7] -0.319
inactive: [1] 0.01 | volasertib -0.172 | [2] 0.109 | epoxomicin -0.034 | [3] 0.036 | [4] -0.052 | [5] -0.036 | rosiglitazone 0.086 | [6] -0.002 | saracatinib -0.026 | sotrastaurin -0.003 | alvocidib -0.158 | Tubastatin A -0.045 | [8] 0.075 | defactinib -0.023 | rucaparib -0.026 | [9] 0.074 | encorafenib 0.026 | [10] -0.054

GOLGB1 isoform 2 (UniProt Q14789)
inactive: [1] 0.009 | volasertib -0.17 | [2] -0.052 | epoxomicin -0.185 | [3] 0.082 | [4] 0.05 | [5] -0.061 | rosiglitazone 0.004 | [6] 0.148 | [7] -0.009 | saracatinib -0.056 | sotrastaurin -0.121 | alvocidib 0.124 | Tubastatin A 0.029 | [8] 0.048 | defactinib 0 | rucaparib 0.02 | [9] -0.001 | encorafenib -0.04 | [10] 0.003

GALK1 isoform 2 (UniProt P51570)
Sequence of UniProt P51570 (P51570 whole entry, looked up): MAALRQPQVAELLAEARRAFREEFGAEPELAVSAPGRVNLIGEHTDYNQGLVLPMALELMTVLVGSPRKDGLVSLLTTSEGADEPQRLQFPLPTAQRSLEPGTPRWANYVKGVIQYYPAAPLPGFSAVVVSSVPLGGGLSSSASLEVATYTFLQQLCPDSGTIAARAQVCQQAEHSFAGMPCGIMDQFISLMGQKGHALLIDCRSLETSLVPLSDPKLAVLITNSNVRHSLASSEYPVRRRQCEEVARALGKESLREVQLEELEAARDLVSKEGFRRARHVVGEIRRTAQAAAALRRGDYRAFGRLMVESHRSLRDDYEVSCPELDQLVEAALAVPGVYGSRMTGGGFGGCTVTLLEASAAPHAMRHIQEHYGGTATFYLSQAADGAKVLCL
inactive: [1] -0.03 | volasertib -0.009 | [2] 0.053 | epoxomicin 0.131 | [3] 0.026 | [4] -0.064 | [5] 0.106 | rosiglitazone 0.024 | [6] -0.049 | [7] -0.03 | saracatinib 0.117 | sotrastaurin -0.096 | alvocidib -0.035 | Tubastatin A -0.011 | [8] -0.049 | defactinib -0.032 | rucaparib -0.014 | [9] 0.055 | encorafenib 0.007 | [10] -0.006

FDPS (UniProt P14324)
Sequence of UniProt P14324 (P14324 whole entry, looked up): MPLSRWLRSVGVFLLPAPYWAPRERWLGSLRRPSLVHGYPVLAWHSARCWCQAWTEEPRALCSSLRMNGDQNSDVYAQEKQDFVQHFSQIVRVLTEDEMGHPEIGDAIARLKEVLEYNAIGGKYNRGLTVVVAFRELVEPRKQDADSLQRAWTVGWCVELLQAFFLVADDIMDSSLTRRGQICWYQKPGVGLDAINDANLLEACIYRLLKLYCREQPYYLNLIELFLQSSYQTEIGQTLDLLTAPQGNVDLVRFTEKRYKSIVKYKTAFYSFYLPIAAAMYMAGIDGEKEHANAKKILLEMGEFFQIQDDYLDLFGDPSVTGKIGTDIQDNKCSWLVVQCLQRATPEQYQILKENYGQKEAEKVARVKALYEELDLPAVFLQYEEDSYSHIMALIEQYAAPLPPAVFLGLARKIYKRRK
active: [7] -0.608
inactive: [1] -0.059 | volasertib -0.191 | [2] 0.075 | epoxomicin 0.028 | [3] -0.054 | [4] -0.277 | [5] 0.111 | rosiglitazone 0.235 | [6] -0.034 | saracatinib -0.151 | sotrastaurin -0.041 | alvocidib -0.057 | Tubastatin A 0.062 | [8] -0.097 | defactinib -0.032 | rucaparib -0.112 | [9] 0.237 | encorafenib 0.137 | [10] -0.118

HS1BP3 (UniProt Q53T59)
active: volasertib -0.343 | [9] 0.371
inactive: [1] -0.038 | [2] 0.073 | epoxomicin 0.056 | [3] -0.043 | [5] 0.012 | rosiglitazone 0.07 | [6] -0.041 | saracatinib 0.107 | sotrastaurin -0.078 | alvocidib -0.275 | [8] -0.005 | defactinib -0.066 | rucaparib -0.038 | encorafenib 0.037 | [10] -0.175

HSPA8 (UniProt E9PN89)
inactive: [1] 0.167 | volasertib 0.114 | [2] -0.205 | epoxomicin -0.278 | [3] -0.127 | [4] 0.178 | [5] -0.139 | rosiglitazone 0.049 | [7] -0.154 | sotrastaurin 0.105 | alvocidib 0.281 | Tubastatin A -0.018 | [8] -0.057 | defactinib 0.044 | rucaparib 0.101 | encorafenib 0.023 | [10] -0.036

IFRD1 (UniProt O00458)
active: rucaparib -0.46
inactive: [1] 0.107 | volasertib -0.015 | [2] -0.14 | epoxomicin 0.053 | [3] 0.019 | [4] -0.016 | [5] -0.143 | rosiglitazone 0 | [6] -0.097 | [7] 0.297 | saracatinib 0.026 | sotrastaurin 0.242 | alvocidib 0.064 | Tubastatin A 0.089 | [8] 0.042 | defactinib -0.003 | [9] -0.042 | encorafenib 0.038 | [10] 0.006

FUCA2 (UniProt Q9BTY2)
Sequence of UniProt Q9BTY2 (Q9BTY2 whole entry, looked up): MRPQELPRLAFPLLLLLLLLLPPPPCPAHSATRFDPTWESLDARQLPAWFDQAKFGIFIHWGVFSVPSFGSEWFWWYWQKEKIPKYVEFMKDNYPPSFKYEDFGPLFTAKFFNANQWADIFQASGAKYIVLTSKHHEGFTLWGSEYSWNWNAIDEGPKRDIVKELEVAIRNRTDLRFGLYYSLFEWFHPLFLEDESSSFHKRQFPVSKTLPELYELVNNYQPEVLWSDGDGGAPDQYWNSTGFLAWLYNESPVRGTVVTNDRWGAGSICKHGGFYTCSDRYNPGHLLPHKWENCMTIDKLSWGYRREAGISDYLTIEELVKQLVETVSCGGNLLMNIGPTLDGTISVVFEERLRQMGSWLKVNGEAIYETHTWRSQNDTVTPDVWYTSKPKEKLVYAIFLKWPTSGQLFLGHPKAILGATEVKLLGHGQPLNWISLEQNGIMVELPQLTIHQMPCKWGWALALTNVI
active: [1] -1.11 | volasertib -1.04
inactive: [2] 0.001 | epoxomicin -0.024 | [3] 0.007 | [4] 0.003 | [5] -0.019 | rosiglitazone -0.023 | [6] -0.033 | [7] -0.029 | saracatinib -0.013 | sotrastaurin -0.021 | alvocidib -0.003 | Tubastatin A -0.026 | [8] 0.028 | defactinib -0.045 | rucaparib -0.139 | [9] 0.003 | encorafenib 0.012 | [10] 0.038

ICMT (UniProt O60725)
inactive: [1] 0.202 | volasertib 0.138 | [2] -0.027 | epoxomicin -0.029 | [3] 0.073 | [5] 0.061 | rosiglitazone 0.033 | [6] -0.051 | saracatinib -0.105 | sotrastaurin 0.025 | Tubastatin A -0.065 | [8] 0.061 | defactinib -0.034 | rucaparib 0.037 | [9] 0.235 | encorafenib -0.144 | [10] 0.062
